Rows were chosen to be rich in hits. Some 2.3% of all compounds tested hit in one or more screens of this group.
M1 PAM: human M1 muscarinic receptor positive allosteric modulators, primary screen, CHO-K1 cells, Fluo-8 calcium fluorescence, 1536-well; actives 0.088% (n = 360,000); activation, % at 3 µM; Muscarinic acetylcholine receptor M1 (Homo sapiens), P11229; CHO-K1 hM1, ACh EC20; 0% = ACh EC20, 100% = maximal ACh; in the data active = activation above about 19%, passing the limit was not always enough
Target sequence (P11229 whole entry, looked up): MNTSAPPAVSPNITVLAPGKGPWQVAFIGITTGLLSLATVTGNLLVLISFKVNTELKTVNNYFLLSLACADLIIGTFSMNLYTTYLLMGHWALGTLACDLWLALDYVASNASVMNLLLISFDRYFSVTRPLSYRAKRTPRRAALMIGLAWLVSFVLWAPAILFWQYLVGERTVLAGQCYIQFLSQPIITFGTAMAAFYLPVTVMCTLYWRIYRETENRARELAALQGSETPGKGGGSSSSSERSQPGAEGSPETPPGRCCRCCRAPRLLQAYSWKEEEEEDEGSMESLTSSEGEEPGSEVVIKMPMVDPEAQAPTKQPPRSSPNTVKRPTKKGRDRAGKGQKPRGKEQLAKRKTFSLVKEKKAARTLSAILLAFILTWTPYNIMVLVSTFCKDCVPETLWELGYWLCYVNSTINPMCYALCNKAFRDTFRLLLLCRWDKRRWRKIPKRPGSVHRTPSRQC
M1 antag: human M1 muscarinic receptor antagonists, primary screen, CHO-K1 cells, Fluo-8 calcium fluorescence, 1536-well | actives 1.3% (n = 360,000) | Muscarinic acetylcholine receptor M1 (Homo sapiens), P11229 | inhibition, % at 3 µM | CHO-K1 hM1, ACh EC80 antagonist | AID 588852, 2011;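 active = percent inhibition above its own plate's cutoff, namely the mean of that plate's compound wells plus 3 SD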;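 also: peak over basal fluorescence ratio during 140 s after agonist addition; 0% = ACh EC80 plus DMSO and 100% = DMSO alone without agonist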
M1 PAM parental: nonselective calcium activators in parental CHO-K1 cells, primary screen, counter-screen for M1 PAM project, cell-based, Fluo-8 calcium fluorescence, full deck, 1536-well; ATP EC20; 0% at ATP EC20, 100% at ATP max; activation, % at 3 µM; actives 0.02% (n = 360,000);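 active = activation above the run cutoff, the mean activation of all test compounds plus 3 SD, cut at about 40% in these data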;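 also: peak over basal fluorescence ratio in a 140 s read after ATP addition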
CHO-K1 Ca antag: nonselective inhibitor or artifact in parental CHO-K1 cells | AID 602250 | ATP-induced calcium, Fluo-8 fluorescence | actives 0.6% (n = 360,000) | inhibition, % at 3 µM;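 active = inhibition above a per-plate cutoff, the plate's mean sample inhibition plus 3 SD, cut at about 24% in these data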;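 also: 0% = DMSO plus EC80 ATP and 100% = DMSO alone without ATP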
M1 ag: human M1 muscarinic receptor agonists, primary screen, Fluo-8 calcium fluorescence, CHO-K1 cells, HTS; CHO-K1 hM1, agonist mode; 0% DMSO, 100% acetylcholine EC100; activation, % at 3 µM; actives 0.33% (n = 360,000);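 active = activation above the run's mean compound activation plus 3 SD, cut at about 16% in these data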;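 also: peak over basal fluorescence ratio within a 140 s kinetic read after compound addition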
CHO-K1 Ca ag: counter-screen for M1 agonists: effect in parental CHO-K1 cells; Fluo-8 calcium fluorescence; scaled to maximal ATP response, vehicle zero; activation, % at 3 µM; actives 0.48% (n = 360,000); AID 602248, 2012; in the data active = activation above about 15%;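 also: untransfected CHO-K1 host cells lacking M1 receptor as counterscreen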
Starred values were filed as active, the others as inactive.

CCc1ccccc1OC[C@@H](O)CN[C@H]1CCCc2ccccc21 was read as M1 PAM -4.5, M1 antag 1.1, M1 PAM parental -8.9, CHO-K1 Ca antag 25.2*, M1 ag 15.9 and CHO-K1 Ca ag 3.0.
For OC[C@@H]1CN(Cc2ccc(-c3ccccc3)cc2)C[C@H](n2cnc3c(NCc4ccncc4)ncnc32)O1 the results were M1 PAM -9.3, M1 antag 25.1, M1 PAM parental -3.6, CHO-K1 Ca antag 7.8, M1 ag 6.4 and CHO-K1 Ca ag 16.7*.
For COc1ccccc1NC(=O)COC(=O)C1CCCC1 the results were M1 PAM 8.4, M1 antag 1.2, M1 PAM parental -2.5, CHO-K1 Ca antag 12.0, M1 ag -1.4 and CHO-K1 Ca ag -0.6.
`O=c1c2ccccc2c2ccccc2c(=O)n1Nc1ccccc1` gave M1 PAM 6.2, M1 antag -11.9, M1 PAM parental 20.3, CHO-K1 Ca antag 12.0, M1 ag -0.1 and CHO-K1 Ca ag 4.3.
Screening CCC(C)C(CO)NCCCn1cnc(C(=O)Nc2ccc(C)c(C)c2)n1 (configuration not stated) returned M1 PAM 4.9, M1 antag -9.2, M1 PAM parental 0.2, CHO-K1 Ca antag -8.3, M1 ag -5.3 and CHO-K1 Ca ag 0.2.
CCN(C(=O)c1cccs1)c1nc(-c2ccc(OC)cc2)cs1 was read as M1 PAM -8.2, M1 antag 5.9, M1 PAM parental 21.0, CHO-K1 Ca antag -8.5, M1 ag -6.7 and CHO-K1 Ca ag 1.4.
For COc1ccc(CNc2ncc(-c3ccc(F)cc3)n2C)c2ccccc12 the results were M1 PAM 0.2, M1 antag -10.3, M1 PAM parental 24.3, CHO-K1 Ca antag -19.3, M1 ag -3.2 and CHO-K1 Ca ag 4.4.
`C[N+]1(CC(=O)Nc2ccccc2Cl)CCN(C(=O)c2cccs2)CC1` gave M1 PAM -12.2, M1 antag 33.3*, M1 PAM parental 15.7, CHO-K1 Ca antag -19.1, M1 ag -4.8 and CHO-K1 Ca ag 0.3.
O=C(NC(=S)Nc1cccc2cc(O)ccc12)c1ccco1 was read as M1 PAM 11.5, M1 antag -14.6, M1 PAM parental -5.2, CHO-K1 Ca antag 9.7, M1 ag 6.3 and CHO-K1 Ca ag 30.9*.
`OCCN1CCN(CCCN2c3ccccc3CCc3ccccc32)CC1` gave M1 PAM -19.2, M1 antag 13.0, M1 PAM parental 21.1, CHO-K1 Ca antag -13.0, M1 ag -6.3 and CHO-K1 Ca ag 2.1.
`CC1CCCCN1C(=O)COC(=O)c1cc(-c2cccs2)nn1-c1ccccc1` (configuration not stated) gave M1 PAM -25.7, M1 antag 45.1*, M1 PAM parental 13.6, CHO-K1 Ca antag -12.1, M1 ag -7.0 and CHO-K1 Ca ag 1.2.
CC1(C)N=C(N)N=C(N)N1CCCCc1ccccc1 was read as M1 PAM -26.5, M1 antag 51.6*, M1 PAM parental 0.9, CHO-K1 Ca antag -4.2, M1 ag -8.3 and CHO-K1 Ca ag 2.2.
Screening CCOC(=O)C1=C(C)NC(=O)/C1=C\N(C)C returned M1 PAM -11.0, M1 antag 11.6, M1 PAM parental -14.5, CHO-K1 Ca antag 28.2*, M1 ag -2.3 and CHO-K1 Ca ag 0.0.
Screening CCOc1cccc2cc(C(=O)NCc3cccnc3)c(=O)oc12 returned M1 PAM -5.4, M1 antag 8.3, M1 PAM parental -8.7, CHO-K1 Ca antag -3.1, M1 ag -5.0 and CHO-K1 Ca ag 0.0.
Cc1csc(N(C)C(=O)CSc2nnc(COc3cccc4ccccc34)o2)n1 was read as M1 PAM -8.5, M1 antag 15.6, M1 PAM parental 60.9*, CHO-K1 Ca antag 5.6, M1 ag -3.4 and CHO-K1 Ca ag -0.5.
For Cc1ccccc1CCN1CCCC(CN(C)C(=O)C(=O)c2ccco2)C1 (configuration not stated) the results were M1 PAM -13.5, M1 antag 29.0, M1 PAM parental -10.8, CHO-K1 Ca antag -0.9, M1 ag -7.2 and CHO-K1 Ca ag 0.1.
COc1ccc(C(C(=O)NC2CCCC2)N(Cc2ccccc2)C(=O)CNC(=O)c2ccco2)cc1 (configuration not stated) was read as M1 PAM 1.3, M1 antag 9.7, M1 PAM parental -3.8, CHO-K1 Ca antag 32.2*, M1 ag 1.6 and CHO-K1 Ca ag 1.2.
Cc1csc2c(N3CCN(C(=S)Nc4ccc(C(F)(F)F)cc4)CC3)ncnc12 was read as M1 PAM -3.6, M1 antag 21.5, M1 PAM parental -26.8, CHO-K1 Ca antag 27.8*, M1 ag 3.5 and CHO-K1 Ca ag 4.8.
CCCCCCCCCC[N+](C)(C)CC/C=C1/c2ccccc2Sc2ccc(Cl)cc21 was read as M1 PAM -32.5, M1 antag 82.5*, M1 PAM parental -0.1, CHO-K1 Ca antag -15.5, M1 ag -8.5 and CHO-K1 Ca ag 0.2.
Screening O=C(CSc1nc(=O)n(CCCN2CCOCC2)c2c1CCCC2)Nc1ccc(F)cc1 returned M1 PAM -3.8, M1 antag 31.4*, M1 PAM parental -23.6, CHO-K1 Ca antag 4.7, M1 ag -7.0 and CHO-K1 Ca ag -0.3.
For CCOC(=O)c1c(NC(=O)c2cc3n(n2)C(C(F)(F)F)CC(c2cccs2)N3)sc(C)c1C (configuration not stated) the results were M1 PAM -1.4, M1 antag -1.3, M1 PAM parental -6.0, CHO-K1 Ca antag -4.3, M1 ag -0.3 and CHO-K1 Ca ag 0.2.
For O=C(NCCCc1ccccc1)C1CCN(c2nnc(-n3cccc3)s2)CC1 the results were M1 PAM -0.8, M1 antag -2.9, M1 PAM parental 4.6, CHO-K1 Ca antag 5.7, M1 ag -8.2 and CHO-K1 Ca ag 0.2.
c1ccc(CN2CCC(Nc3nc(-c4cccs4)nc4ccccc34)CC2)cc1 was read as M1 PAM 7.9, M1 antag 1.6, M1 PAM parental 20.5, CHO-K1 Ca antag -4.2, M1 ag -0.7 and CHO-K1 Ca ag 15.8*.
`CN(C)CCC#CC(O)(c1ccccc1)c1ccccc1` gave M1 PAM -24.9, M1 antag 65.0*, M1 PAM parental 20.2, CHO-K1 Ca antag 1.9, M1 ag -8.2 and CHO-K1 Ca ag 10.2.
For CCc1cc(C(=O)N=Nc2c(O)[nH]c3c(Br)cc(Br)cc23)c2ccccc2n1 the results were M1 PAM -6.9, M1 antag 3.3, M1 PAM parental -11.5, CHO-K1 Ca antag 15.3, M1 ag -2.9 and CHO-K1 Ca ag -0.5.

High-throughput results as filed in PubChem.
